Source: PubChem BioAssay (several laboratories)
Cardio protect – cardioprotection against H2O2-induced cell death, primary screen, uHTS, H9c2 cells, ATPLite luminescence | H9c2 cardiomyocytes, H2O2 injury protection, 2 h | protection from H2O2 cell death, % at 20 µM | 360,000 tested, 0.63% active | AID 588492, 2011;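 active = compounds giving at least 50% protection of heart cells from peroxide-induced death in the single-dose screen, raw or plate-pattern-corrected value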;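 note: 0% = DMSO wells with peroxide and 100% = DMSO wells without peroxide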
PLCb3 inh – human PLC-beta3 inhibitors, primary screen, biochemical, fluorescence. Purified PLC-beta3, fluorogenic substrate. 370,000 tested, 0.18% active. 1-phosphatidylinositol 4,5-bisphosphate phosphodiesterase beta-3 (Homo sapiens), Q01970. inhibition, % at 12.2 µM; in the data active = inhibition above about 11%;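 note: 0% = median of compound wells on plate and 100% = full blocker control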
FAS-TE inh – FAS thioesterase domain inhibitors, primary screen, biochemical, fluorescence intensity, uHTS; Fatty acid synthase (Homo sapiens), P49327; recombinant FAS-TE, OMFH fluorogenic substrate, fluorescence endpoint; inhibition, % at 15 µM; 360,000 tested, 0.67% active;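 active = compounds whose normalised, plate-corrected inhibition of enzyme fluorescence in the single-dose primary screen is 50% or more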;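 note: 0% = DMSO with enzyme and 100% = substrate without enzyme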
PLCg1 inh – PLC-gamma1 enzyme inhibitors, primary screen, biochemical, fluorescence, purified enzyme; 1-phosphatidylinositol 4,5-bisphosphate phosphodiesterase gamma-1 (Homo sapiens), P19174; fluorogenic substrate; inhibition, % at 12.2 µM; 370,000 tested, 0.84% active; AID 720700, 2013; in the data active = inhibition above about 9.5%
Target sequence (P19174 whole entry, looked up): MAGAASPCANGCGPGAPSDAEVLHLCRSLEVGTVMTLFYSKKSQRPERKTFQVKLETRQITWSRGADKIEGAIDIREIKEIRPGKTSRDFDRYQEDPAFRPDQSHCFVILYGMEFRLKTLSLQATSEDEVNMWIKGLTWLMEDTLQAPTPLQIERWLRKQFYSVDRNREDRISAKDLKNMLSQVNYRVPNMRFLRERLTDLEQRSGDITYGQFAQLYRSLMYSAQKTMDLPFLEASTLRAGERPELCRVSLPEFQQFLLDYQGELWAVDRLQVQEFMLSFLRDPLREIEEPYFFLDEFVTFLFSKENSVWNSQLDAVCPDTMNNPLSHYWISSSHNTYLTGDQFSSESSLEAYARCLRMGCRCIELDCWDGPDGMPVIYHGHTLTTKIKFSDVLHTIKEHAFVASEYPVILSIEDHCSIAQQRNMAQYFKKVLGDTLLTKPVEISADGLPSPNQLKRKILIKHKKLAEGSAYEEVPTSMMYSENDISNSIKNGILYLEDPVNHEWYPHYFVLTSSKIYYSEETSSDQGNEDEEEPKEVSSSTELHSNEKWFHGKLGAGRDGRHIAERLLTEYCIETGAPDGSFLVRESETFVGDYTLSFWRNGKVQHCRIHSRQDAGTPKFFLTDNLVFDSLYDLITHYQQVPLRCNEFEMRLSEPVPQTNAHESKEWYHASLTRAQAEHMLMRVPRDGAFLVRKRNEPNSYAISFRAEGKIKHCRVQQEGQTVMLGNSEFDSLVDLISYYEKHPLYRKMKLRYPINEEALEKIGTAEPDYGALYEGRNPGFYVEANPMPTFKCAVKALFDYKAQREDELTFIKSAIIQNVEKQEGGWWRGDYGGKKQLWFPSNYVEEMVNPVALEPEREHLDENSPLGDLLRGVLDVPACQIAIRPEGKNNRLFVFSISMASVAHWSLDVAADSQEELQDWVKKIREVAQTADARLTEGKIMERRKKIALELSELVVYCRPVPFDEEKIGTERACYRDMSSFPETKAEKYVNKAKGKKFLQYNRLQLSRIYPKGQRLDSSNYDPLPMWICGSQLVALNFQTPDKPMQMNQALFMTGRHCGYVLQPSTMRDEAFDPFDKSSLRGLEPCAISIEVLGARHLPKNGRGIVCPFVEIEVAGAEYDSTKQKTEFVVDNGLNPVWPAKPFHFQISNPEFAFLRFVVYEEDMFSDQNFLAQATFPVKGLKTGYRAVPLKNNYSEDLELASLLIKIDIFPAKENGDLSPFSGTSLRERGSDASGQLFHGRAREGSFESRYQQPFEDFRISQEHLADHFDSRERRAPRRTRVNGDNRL
Starred values were filed as active, the others as inactive; nt = no result given. Sampled rows, rich in hits. Any-hit rate of the full collection: about 2.2%.

SMILES	Cardio protect	PLCb3 inh	FAS-TE inh	PLCg1 inh
c1coc(-c2nnc3sc(-c4cccs4)nn23)c1	53*	-20	-4	-16
CCCN1Cc2cccc(C(=O)Nc3ccc(C)cc3)c2C1=O	0	-2	-4	2
CC(=O)C1=C(C)N(Cc2ccc(F)cc2)C(=S)NC1c1cccc(Cl)c1 (stereo unspecified)	nt	-5	nt	2
CN1CC=C(c2ccc(C(F)(F)F)cc2)N(c2ccccc2)C1=O	nt	-3	nt	1
Cc1ccc(C)c(NC(=O)C(Sc2nc3ccccc3c(=O)n2CC(C)C)c2ccccc2)c1 (stereo unspecified)	80*	2	-7	-2
O=C(N/N=C/c1ccc(OC(=O)c2ccccc2Cl)cc1)c1cc(O)cc(O)c1	54*	-15	7	1
c1ccc2c(C3OCC4(CCCCC4)CO3)cccc2c1	-7	3	26	0
Oc1ccc(C2CNCc3sccc32)cc1O (stereo unspecified)	54*	0	-4	1
CCN(CC)CCCN(Cc1cc2cc(OC)ccc2[nH]c1=O)C(=O)Nc1ccc(F)cc1	25	-22	-6	-20
C=CCn1c(COc2ccccc2)nnc1SCC(=O)Nc1ccc(S(=O)(=O)Nc2cc(C)nc(C)n2)cc1	nt	3	nt	0
Cc1cc(C)c(C#N)c(SCC(O)CS(=O)(=O)Cc2ccccc2)n1 (stereo unspecified)	2	-1	31	-1
CC(C)C1=CC2C3C(C(C(C)C)=CC(=O)[C@@]3(C)O)C1C(=O)C2(C)O (stereo partly specified)	nt	0	nt	0
Cc1cccc(-n2c(SCc3cc(=O)n4ccsc4n3)nc3ccccc3c2=O)c1	67*	0	10	-5
CC(OC(=O)Cn1[nH]c(=O)c2ccccc2c1=O)C(=O)Nc1ccccc1[N+](=O)[O-] (stereo unspecified)	79*	-14	-4	-2
COc1ccc(-c2cc(C(=O)N/N=C/c3ccc4c(c3)OCO4)c3ccccc3n2)c(OC)c1	22	-285	51*	-210
CCN1CCN(c2c(S(=O)(=O)c3ccc(Cl)cc3)cnc3ccccc23)CC1	nt	0	nt	2
CCCN1C(=O)/C(=C/c2c(N3CCNC(=O)C3CC(=O)OCC)nc3c(C)cccn3c2=O)SC1=S (stereo unspecified)	63*	nt	-101	nt
Cc1ccc(C2CCC3(CCC(=O)N3CCOC(=O)Nc3ccc(Br)cc3)CC2)cc1 (stereo unspecified)	nt	2	nt	0
Cc1ccc(-c2csc(C(O)c3ccccc3)n2)cc1C (stereo unspecified)	-10	2	11	-1
CCCNC(=O)c1c(N)n(-c2cccc(OC)c2)c2nc3ccccc3nc12	55*	-296	19	-239
COc1cccc(/C=N/NC(=O)c2cc(-c3ccccn3)nc3ccccc23)c1O	58*	-18	14	-8
CC(=O)Nc1sc2c(c1C#N)CCCC2	-2	0	-6	1
CCOC(=O)CC[C@H]1CC[C@]2(CCCN(C(=O)C(C)(C)C)C2)O1	nt	4	nt	1
CC(C)(C)NC(=O)C[C@H]1C[C@H](C(=O)N2CCOCC2)[C@@]2(CCC3CCCC3)c3[nH]c4cc(-c5ccco5)ccc4c3CCN2C1=O	-4	nt	58*	nt
O=C(Nc1ccccc1N1CCCCC1)c1ccc(F)c(S(=O)(=O)N2CCOCC2)c1	4	-1	34	2
SMILES	Cardio protect	PLCb3 inh	FAS-TE inh	PLCg1 inh
CC(=O)NCc1ccc(-c2csc(NC(=O)CCc3nc4ccccc4c(=O)[nH]3)n2)s1	90*	-312	-4	-208
C[N+]1=C(N)NC2=C3CCCCC3n3c(=O)n(-c4ccccc4)c(=O)n3C2C1 (stereo unspecified)	nt	1	nt	-1
COC(=O)c1cc(Cl)c(NC(=O)/C=C/c2ccc(OC)c(OC)c2)cc1OC	68*	-388	17	-238
CCC1CCc2sc(C(=O)NCC(c3ccc(OC)cc3)N3CCOCC3)cc2C1 (stereo unspecified)	-11	-8	28	-1
O=C(NCCCCc1ccccc1)C1CC(c2cccc(F)c2)=NO1 (stereo unspecified)	-4	0	20	3
COc1ccc(/C=N\NC(=O)c2cc(O)c(O)c(O)c2)cc1COc1ccc(C(=O)OCC(C)C)cc1	53*	-7	-17	6
O=C(N/N=C/c1cc(Cl)ccc1O)c1ccc(Br)cc1	31	-34	12	-32
CCN(C[C@H]1N[C@@](CC)(C(=O)OC)[C@H]2C(=O)N(Cc3ccccc3)C(=O)[C@@H]12)C(=O)c1ccc(C(C)(C)C)cc1	63*	5	23	2
Cc1ccc(/C=C/C(=O)c2ccccc(=O)c2O)cc1C	75*	-11	8	-7
CCCNC(=O)c1ccc(N2CCC3(CC2)CC(c2ccccc2)=NO3)c(NC(=O)c2ccco2)c1	90*	-4	22	2
COc1ccc([C@H]2CC(=O)C=C(c3ccnc4ccc(Cl)cc34)C2)cc1	-8	-2	31	0
CCOc1cccc(-c2nn3c(-c4ccco4)nnc3s2)c1	64*	-5	-2	-3
Cc1cc(C)n(CCC(=O)N/N=C/c2ccccc2O)n1	54*	-24	-6	-18
COc1ccc(-c2oc3c(c2C#CCCCCO)C(OCCO)CC3)cc1 (stereo unspecified)	nt	-38	-7	-29
COc1cc2c(C#CCCCO)c(-c3ccsc3)oc(=O)c2cc1OC	68*	-30	-2	-22
O=c1[nH]c(SCc2n[nH]c(=S)n2-c2ccccc2)nc2ccccc12	22	-2	-8	-1
COC[C@@H]1CCCN1c1ccc2c(c1)O[C@H]1CCN(C1)S2(=O)=O	nt	3	nt	-3
C/C(=N\NC(=O)CSCc1ccccc1Cl)c1cc(O)ccc1O	51*	-8	15	-3
C(=N\Nc1nc2ccccc2[nH]1)/c1ccccn1	-28	0	-8	0
CCOC(=O)N1CCN(C(=O)c2ccc(CS(=O)Cc3ccc(C)cc3)o2)CC1 (stereo unspecified)	5	-4	-2	-3
Nn1c(SCC(=O)Nc2ccccc2-c2ccccc2)nnc1-c1cc(-c2ccccc2)n[nH]1	nt	2	nt	-2
Cc1cc(Nc2cccc(Br)c2)cc(=O)n1-c1cccc(Br)c1	nt	-12	nt	-7
CC1=C(CC[C@@H](C)CO)OC2CC3C4CCC5CC(O)CCC5(C)C4CC(=O)C3(C)C12 (stereo partly specified)	50*	2	2	3
COc1ccc(-c2cc(C3CCN(Cc4ccc([N+](=O)[O-])cc4)CC3)[nH]n2)cc1	-8	-4	15	-2
COCCCn1c(C)nc2c(c1=O)c1nc3ccccc3nc1n2CCc1ccccc1	58*	nt	8	nt
